The values below come from PubChem BioAssay (NCI).

The structures appear in SMILES notation. About 79,000 compounds went through this panel and 15% of them were active in at least one assay; those are over-represented in the sample as a whole. Unmarked numbers belong to inactive results. Calls of active or inactive are those of the source. Cut-off read from the data, not from the text of the source: active = growth inhibition above about 70%; inactive = the rest.

Test [1] in a line: NCI Yeast Anticancer Drug Screen. Data for the rad50 strain (AID 155).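 Note: 0% = growth of vehicle-only cultures of the same strain.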 The conditions noted are these: S. cerevisiae rad50 strain growth inhibition, stronger effect = higher value. The gist of the method: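 Vehicle-treated cultures provide the reference for the growth inhibition reported for compound-exposed, repair-deficient yeast.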
Test [2] is described as follows: NCI Yeast Anticancer Drug Screen. Data for the mec2-1 strain (AID 157). The note with it: S. cerevisiae mec2-1 strain, stronger effect = higher value. The gist of the method: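 Using mec2-1 yeast: add compound, measure growth, express inhibition versus vehicle-treated cultures.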
The nature of test [3]: NCI Yeast Anticancer Drug Screen. Data for the sgs1 mgt1 strain (AID 161).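 Note: 0% = growth of cultures given vehicle only.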 The conditions noted are these: S. cerevisiae sgs1 mgt1 strain, stronger effect = higher value. The method in brief:
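This yeast growth screen uses a strain with defined DNA-repair lesions; compound-treated growth is compared with vehicle-treated growth.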

The nature of test [4]: NCI Yeast Anticancer Drug Screen. Data for the cln2 rad14 strain (AID 165).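 Note: 0% = growth equal to vehicle treated cultures.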 The conditions noted are these: S. cerevisiae cln2 rad14 strain, stronger effect = higher value. The method in brief: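 Yeast strain cln2 rad14, bearing defects in cell cycle control and DNA repair, serves as the test system; values reflect growth inhibition compared with vehicle.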
Test [5] is described as follows: NCI Yeast Anticancer Drug Screen. Data for the bub3 strain (AID 167). The note with it: S. cerevisiae bub3 mutant strain, stronger effect = higher value. The gist of the method:
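Mutant yeast screening strain plus compound; vehicle-treated cultures serve as the 0% inhibition reference.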

A short description of test [6]: NCI Yeast Anticancer Drug Screen. Data for the mlh1 rad18 strain (AID 175). The note with it: S. cerevisiae mlh1 rad18 strain growth inhibition, stronger effect = higher value. The method in brief:
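Steps: expose repair-defective yeast to compound; measure growth; express inhibition against vehicle-treated controls.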

The mark [7] stands for this setting: at 5.0 µM (retest, dose inferred, filed as 0.5).
[8] abbreviates: at 50.0 µM (retest, dose inferred, filed as 5.0).

Take `O=C(O)/C=C\c1cc2ccccc2c2ccccc12`: the growth inhibition in test [1] (setting [7]) was 13%; in test [1] (setting [8]), 98% (active); in test [1] (at 50.0 µM) it was 98.8% (active); in test [2] (setting [7]) it was -11%; in test [2] (setting [8]), 99% (active); in test [2] (at 50.0 µM), 98.8% (active). For the same compound, the growth inhibition in test [3] (setting [7]) is 18%; in test [3] (setting [8]), 98% (active); in test [3] (at 50.0 µM), 98.4% (active); in test [4] (setting [7]) it was 11%; in test [4] (setting [8]) it was 99% (active); in test [4] (at 50.0 µM), 98.3% (active). Further, the growth inhibition in test [5] (setting [7]) was 8%; in test [5] (setting [8]) it was 99% (active); in test [5] (at 50.0 µM), 98.5% (active); in test [6] (setting [7]) it was 18%; in test [6] (setting [8]), 99% (active); in test [6] (at 50.0 µM), 98.6% (active).
On to `O=C1C=CC(=O)c2c1cc1ccccc1c2O`, for which the growth inhibition was 19% in test [1] (setting [7]); 97% (active) in test [1] (setting [8]); 4.45% in test [1] (at 50.0 µM); 15% in test [2] (setting [7]); 99% (active) in test [2] (setting [8]); -10.8% in test [2] (at 50.0 µM). The growth inhibition is 6% in test [3] (setting [7]); 98% (active) in test [3] (setting [8]); 1.4% in test [3] (at 50.0 µM); 6% in test [4] (setting [7]); 44% in test [4] (setting [8]); 27.4% in test [4] (at 50.0 µM). For the same compound, the growth inhibition in test [5] (setting [7]) was 22%; in test [5] (setting [8]), 96% (active); in test [5] (at 50.0 µM) it was -5.75%; in test [6] (setting [7]) it was 19%; in test [6] (setting [8]), 97% (active); in test [6] (at 50.0 µM), 30.6%.
Consider `O=S(=O)(Nc1ccc2c3c(cccc13)C=C2)c1ccccc1`, for which the growth inhibition in test [1] (setting [7]) was -1%; in test [1] (setting [8]), 98% (active); in test [1] (at 50.0 µM), 64.5%; in test [2] (setting [7]), -4%; in test [2] (setting [8]), 94% (active); in test [2] (at 50.0 µM) it was 75.2% (active). Besides, the growth inhibition in test [3] (setting [7]) is -7%; in test [3] (setting [8]) it was 97% (active); in test [3] (at 50.0 µM) it was 79.8% (active); in test [4] (setting [7]), -9%; in test [4] (setting [8]), 96% (active); in test [4] (at 50.0 µM) it was 61.3%. The growth inhibition in test [5] (setting [7]) is -1%; in test [5] (setting [8]), 98% (active); in test [5] (at 50.0 µM) it was 63.4%; in test [6] (setting [7]), -2%; in test [6] (setting [8]), 97% (active); in test [6] (at 50.0 µM), 92.3% (active).
For `CCCCCN(CCCCC)CC(=O)OCC1(C)CCCC2(C)C3CCC(C(C)C)=CC3=CCC12` (configuration not stated), the growth inhibition in test [1] (setting [7]) is 1%; in test [1] (setting [8]), 22%; in test [1] (at 50.0 µM), -3.45%; in test [2] (setting [7]), 2%; in test [2] (setting [8]), 54%; in test [2] (at 50.0 µM) it was -9.75%. The growth inhibition in test [3] (setting [7]) is -3%; in test [3] (setting [8]), 80% (active); in test [3] (at 50.0 µM), 74.2% (active); in test [4] (setting [7]), -1%; in test [4] (setting [8]), 39%; in test [4] (at 50.0 µM), -59%. In addition, the growth inhibition in test [5] (setting [7]) was 1%; in test [5] (setting [8]), 73% (active); in test [5] (at 50.0 µM) it was -8.05%; in test [6] (setting [7]), 2%; in test [6] (setting [8]), 67%; in test [6] (at 50.0 µM), 28.4%.
For the compound `CC(=O)Nc1ccc(C(=O)NN2C(=O)C(Cl)C2c2cc(Br)cc(Br)c2O)cc1` (configuration not stated), the growth inhibition in test [1] (setting [7]) is 20%; in test [1] (setting [8]), -5%; in test [1] (at 50.0 µM), -18%; in test [2] (setting [7]) it was -6%; in test [2] (setting [8]) it was 5%; in test [2] (at 50.0 µM), -25.1%. Also, the growth inhibition in test [3] (setting [7]) is -1%; in test [3] (setting [8]) it was -7%; in test [3] (at 50.0 µM) it was -23.4%; in test [4] (setting [7]) it was 0%; in test [4] (setting [8]), 12%; in test [4] (at 50.0 µM), 2%. For the same compound, the growth inhibition in test [5] (setting [7]) is -17%; in test [5] (setting [8]), -11%; in test [5] (at 50.0 µM), 0.85%; in test [6] (setting [7]), 7%; in test [6] (setting [8]) it was 26%; in test [6] (at 50.0 µM), -35%.
On to `CCCCOC(=O)C#CC(=O)OCCCC`, for which the growth inhibition in test [1] (setting [7]) is -144%; in test [1] (setting [8]), -114%; in test [1] (at 50.0 µM) it was 99.6% (active); in test [2] (setting [7]), -45%; in test [2] (setting [8]), -46%; in test [2] (at 50.0 µM), 99.5% (active). Further, the growth inhibition in test [3] (setting [7]) is -64%; in test [3] (setting [8]), -40%; in test [3] (at 50.0 µM), 99.3% (active); in test [4] (setting [7]) it was -58%; in test [4] (setting [8]), -65%; in test [4] (at 50.0 µM) it was 99.2% (active). Also, the growth inhibition is -69% in test [5] (setting [7]); -71% in test [5] (setting [8]); 99.3% (active) in test [5] (at 50.0 µM); -146% in test [6] (setting [7]); -105% in test [6] (setting [8]); 99.2% (active) in test [6] (at 50.0 µM).
With `O=c1nc(-c2ccccc2)cc(-c2ccccc2O)[nH]1`, the growth inhibition was -11% in test [1] (setting [7]); 93% (active) in test [1] (setting [8]); 44.1% in test [1] (at 50.0 µM); -1% in test [2] (setting [7]); 25% in test [2] (setting [8]); 16.3% in test [2] (at 50.0 µM). The growth inhibition in test [3] (setting [7]) is -1%; in test [3] (setting [8]) it was 40%; in test [3] (at 50.0 µM) it was 30.4%; in test [4] (setting [7]) it was 19%; in test [4] (setting [8]) it was 61%; in test [4] (at 50.0 µM) it was 33.8%. Further, the growth inhibition in test [5] (setting [7]) was 0%; in test [5] (setting [8]), 87% (active); in test [5] (at 50.0 µM), 16.9%; in test [6] (setting [7]), 1%; in test [6] (setting [8]), 68%; in test [6] (at 50.0 µM) it was 33.5%.
Turning to `CCCN(CCC)C(=O)c1nc(N)nc(-c2ccc(OC)cc2)c1-c1ccc(OC)cc1`, the growth inhibition was 9% in test [1] (setting [7]); 9% in test [1] (setting [8]); -23.6% in test [1] (at 50.0 µM); -1% in test [2] (setting [7]); -1% in test [2] (setting [8]); -30.1% in test [2] (at 50.0 µM). The growth inhibition is -6% in test [3] (setting [7]); -6% in test [3] (setting [8]); 29.4% in test [3] (at 50.0 µM); 0% in test [4] (setting [7]); 0% in test [4] (setting [8]); 2.55% in test [4] (at 50.0 µM). For the same compound, the growth inhibition is -10% in test [5] (setting [7]); -10% in test [5] (setting [8]); -21.4% in test [5] (at 50.0 µM); -9% in test [6] (setting [7]); -9% in test [6] (setting [8]); -42% in test [6] (at 50.0 µM).
Turning to `c1ccc2nc3ccccc3nc2c1`, the growth inhibition in test [1] (setting [7]) is -11%; in test [1] (setting [8]), 64%; in test [1] (at 50.0 µM), 77.5% (active); in test [2] (setting [7]), -3%; in test [2] (setting [8]), 36%; in test [2] (at 50.0 µM), 41.2%. For the same compound, the growth inhibition in test [3] (setting [7]) was -5%; in test [3] (setting [8]), 16%; in test [3] (at 50.0 µM), 28.4%; in test [4] (setting [7]), 2%; in test [4] (setting [8]), 36%; in test [4] (at 50.0 µM) it was 41.8%. Further, the growth inhibition was -1% in test [5] (setting [7]); 45% in test [5] (setting [8]); 33.1% in test [5] (at 50.0 µM); -11% in test [6] (setting [7]); 65% in test [6] (setting [8]); 75% (active) in test [6] (at 50.0 µM).
